HT1080 IDH1KD tx – qHTS for induction of synthetic lethality in tumor cells producing 2HG: qHTS for the HT-1080-IDH1KD cell line; HT-1080 IDH1 knockdown viability, ATP luminescence, 48 h; hit rate 2% among 360,000; AID 686971, 2013; Potency, µM (top dose mostly 46.1 µM), inactives show at the top dose activity, negative = toxicity, hits mostly cytotoxic;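 also: 0% = DMSO wells and -100% = cell-free medium wells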
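Knockdown cells (IDH1KD HT-1080) received compounds 2 h after plating at 750 cells/well and were kept 48 h at 37 °C in 5% FBS RPMI. A CellTiter-Glo luminescence read gave % activity for curve fitting.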
KB-3-1 cytotox – qHTS assay for MDR1-selective chemotherapeutics: Primary screen using the parental adenocarcinoma cell KB-3-1 | Potency, µM (series often up to 46.1 µM), hits mostly cytotoxic | KB-3-1 viability, CellTiter-Glo ATP luminescence, 72 h | hit rate 1.4% among 400,000; also: % is scaled to controls: 0 for no effect and ±100 for the full control effect; nearly all actives have a fitted effect of over 60% in size
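Cytotoxicity measured as CellTiter-Glo luminescence after 72 h at 37 C. Compound titrations were pinned onto drug-naive KB-3-1 parental adenocarcinoma cells grown in DMEM with 10% FBS, and normalized data fitted to concentration-response curves.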
SW480 rereplic – A quantitative high throughput screen for small molecules that induce DNA re-replication in SW480 colon adenocarcinoma cells; AID 624297, 2012; hit rate 1.8% among 340,000; SW480 DNA re-replication, Hoechst DNA content imaging, 48 h; Potency, µM (highest dose often 46.1 µM), inactives show at the top dose re-replication activation, usual class: activators; also: % of control where 0% means no effect; nearly all actives have a fitted effect of over 55% in size
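SW480 cells exposed to compounds for 48 hr at 37 C, 5% CO2, then Hoechst-stained 40 min. Nuclear DNA content imaged by fluorescence scanning (405 nm excitation, 500-530 nm emission); re-replication scored as increased high-intensity nuclei.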
HT1080-NT tox – qHTS for induction of synthetic lethality in tumor cells producing 2HG: qHTS for the HT-1080-NT fibrosarcoma cell line | HT-1080-NT fibrosarcoma viability, CellTiter-Glo ATP luminescence, 48 h | Potency, µM (doses to about 46.1 µM), for inactives: at the top dose activity, negative = less viability, usual class: cytotoxic | hit rate 1.6% among 360,000 | AID 686970, 2013;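 also: NT is the 2HG producing partner of a matched IDH1 knockdown line; 0% = DMSO-treated cells and -100% = media-only wells without cells; nearly all actives have a fitted effect of over 55% in size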
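Viability of the 2HG-overproducing fibrosarcoma line after 48 hours of compound exposure at 37 degrees C was determined by luminescence with CellTiter-Glo, and concentration-effect curves were then fitted and categorized.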
KB-V1 MDR tox – qHTS assay for MDR1-selective chemotherapeutics: Primary screen using the drug-selected MDR subline cells KB-V1; hit rate 3.4% among 400,000; KB-V1 MDR cells viability, CellTiter-Glo, 72 h; Potency, µM (top dose mostly 46.1 µM), hits mostly cytotoxic; also: % is scaled to controls: 0 for no effect and ±100 for the full control effect; nearly all actives have a fitted effect of over 60% in size
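Drug-selected KB-V1 cells, grown in DMEM lacking phenol red with 10% FBS, receive compound titrations; after three days at 37 degrees C, surviving cell ATP is quantified by CellTiter-Glo luminescence and responses normalized and curve-fitted.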
MCF10A rerep – A quantitative high throughput screen for small molecules that induce DNA re-replication in MCF 10a normal breast cells | MCF 10A DNA re-replication, Hoechst nuclear intensity, 48 h | Potency, µM (highest dose often 46.1 µM), for inactives: at the top dose activity, positive = re-replication, actives largely listed as activators | hit rate 2.9% among 350,000 | AID 624296, 2012; also: % of control where 0% means no effect; nearly all actives have a fitted effect of over 50% in size
The depositor's hits bear a star; [ ] = dose if it differs, or a comment. An excerpt weighted towards active compounds, which were near 7.9% of everything screened. Calls follow the shape of the dose curve; as a rule, active = well fitted curve in the direction sought with a large enough effect; inconclusive = small, poorly fitted or top-dose-only effect, or another doubt; inactive = no such curve, though single readings can be large; an effect the other way counts as inactive or inconclusive. Potency is read from the fitted curve at half-maximal effect.

How did COc1cc(C=CC(=O)c2ccccc2)cc(OC)c1OC do in these assays?
HT1080 IDH1KD tx: 8.2µM*; KB-3-1 cytotox: inconclusive; HT1080-NT tox: 10.3µM*; KB-V1 MDR tox: 23.1µM*

How did CCc1cccc2sc(N(CCCN3CCOCC3)C(=O)CS(=O)(=O)c3ccccc3)nc12 do in these assays?
HT1080 IDH1KD tx: -2.1%; KB-3-1 cytotox: inactive; SW480 rereplic: 0.2%; HT1080-NT tox: -8.7%; KB-V1 MDR tox: inactive; MCF10A rerep: 1.9%

Results for O=C(O)c1cc2c(N3CCC(Cc4ccccc4)CC3)ncnc2s1 ?
HT1080 IDH1KD tx: -6.2%; KB-3-1 cytotox: inactive; SW480 rereplic: 0.7%; HT1080-NT tox: -1.3%; KB-V1 MDR tox: inactive; MCF10A rerep: inconclusive

How did CC1(C)CC(=O)c2cn3c(nc2C1)nc1ccccc13 do in these assays?
HT1080 IDH1KD tx: -6.3%; KB-3-1 cytotox: inactive; SW480 rereplic: -6.3%; HT1080-NT tox: -3.3%; KB-V1 MDR tox: inactive; MCF10A rerep: 1.6%

What do the screens show for `CCc1nn(CC(=O)NCc2ccccc2Cl)c(=O)c2cc3ccccc3n12`?
KB-3-1 cytotox: inactive; KB-V1 MDR tox: inactive

Results for Clc1ccc(-n2ncc3c(NCc4ccc5c(c4)OCO5)ncnc32)cc1 ?
HT1080 IDH1KD tx: -29.3%; KB-3-1 cytotox: inactive; SW480 rereplic: inconclusive; HT1080-NT tox: inconclusive; KB-V1 MDR tox: inactive; MCF10A rerep: -5.9%

Results for c1ccc(CNc2ncnc3c2oc2ccccc23)nc1 ?
HT1080 IDH1KD tx: -2.5%; KB-3-1 cytotox: inactive; SW480 rereplic: -0.4%; HT1080-NT tox: -3.8%; KB-V1 MDR tox: 20.6µM*; MCF10A rerep: 6.2%

What do the screens show for `CC(C)Cc1nc2oc3c(NCC4CCCO4)ncnc3c2c2c1CCC2` (stereo not given)?
HT1080 IDH1KD tx: -0.8%; KB-3-1 cytotox: inconclusive; SW480 rereplic: -3.7%; HT1080-NT tox: 7.3%; KB-V1 MDR tox: 10.3µM*; MCF10A rerep: inconclusive

What do the screens show for `COc1ccccc1N1CCN(C(=O)CN(Cc2ccccc2)S(C)(=O)=O)CC1`?
HT1080 IDH1KD tx: -6.8%; KB-3-1 cytotox: inactive; SW480 rereplic: 1.8%; HT1080-NT tox: -5.5%; KB-V1 MDR tox: 10.3µM*; MCF10A rerep: 6.6%

Results for COc1ccc(-c2cc(-c3cccs3)c(C#N)c(SCC(=O)NCc3ccccc3)n2)cc1 ?
HT1080 IDH1KD tx: 4.4%; KB-3-1 cytotox: inactive; SW480 rereplic: 5.5%[9.22 µM]; HT1080-NT tox: 13.4%; KB-V1 MDR tox: inactive; MCF10A rerep: 3.8%

Results for COc1ccc(CCN2C(=O)CN(Cc3ccccc3)CC2=O)cc1OC ?
HT1080 IDH1KD tx: 9.5%; KB-3-1 cytotox: inactive; SW480 rereplic: -4.0%; HT1080-NT tox: 16.5%; KB-V1 MDR tox: 6.51µM*; MCF10A rerep: 3.7%

What do the screens show for `COc1ccccc1C(O)c1nccn1C` (stereo not given)?
HT1080 IDH1KD tx: 21.3%; KB-3-1 cytotox: inactive; SW480 rereplic: -2.3%; HT1080-NT tox: 5.1%; KB-V1 MDR tox: inactive; MCF10A rerep: 19.1%

How did Cc1ccc(C)c2[nH]c(=O)c(C(c3nnnn3C3CCCC3)N3CCOCC3)cc12 (stereo not given) do in these assays?
HT1080 IDH1KD tx: -2.6%; KB-3-1 cytotox: inactive; SW480 rereplic: 9.7%; HT1080-NT tox: -2.6%; KB-V1 MDR tox: inconclusive; MCF10A rerep: 15.5%

What do the screens show for `COc1ccc(O)c(C(=O)c2cc(C(=O)NCCc3ccccc3)c(=O)n(CCc3ccccc3)c2)c1`?
HT1080 IDH1KD tx: 1.3%; KB-3-1 cytotox: inactive; SW480 rereplic: 1.2%; HT1080-NT tox: 2.7%; KB-V1 MDR tox: 2.06µM*; MCF10A rerep: 6.3%

Results for Cc1ccccc1NC(=S)NCc1ccc2[nH]c3c(c2c1)CCCC3 ?
HT1080 IDH1KD tx: -4.9%; KB-3-1 cytotox: inactive; SW480 rereplic: inconclusive; HT1080-NT tox: -15.7%; KB-V1 MDR tox: inactive; MCF10A rerep: 6.51µM*

Results for COc1ccccc1Cn1cc(C(=O)c2ccc(C)cc2)c(=O)c2cc3c(cc21)OCCO3 ?
KB-3-1 cytotox: inactive; KB-V1 MDR tox: inactive

Results for COc1cc2c(cc1NC(=O)C(Cl)Cl)-c1ccc(NC(=O)C(Cl)Cl)cc1C2 ?
HT1080 IDH1KD tx: 13µM*; KB-3-1 cytotox: inconclusive; SW480 rereplic: inconclusive; HT1080-NT tox: inconclusive; KB-V1 MDR tox: 14.6µM*; MCF10A rerep: 24.0%

Results for CN1C(=O)c2ccccc2NC(=O)[C@]12O[C@@H]2c1cccc(O)c1 ?
HT1080 IDH1KD tx: 0.3%; KB-3-1 cytotox: inactive; SW480 rereplic: 1.5%; HT1080-NT tox: 0.0%; KB-V1 MDR tox: inconclusive; MCF10A rerep: 7.2%

Results for COc1ccc(-c2nn(-c3ccccc3)cc2/C=N/O)cc1OC ?
HT1080 IDH1KD tx: -0.7%; KB-3-1 cytotox: inactive; SW480 rereplic: inconclusive; HT1080-NT tox: -10.1%; KB-V1 MDR tox: inactive; MCF10A rerep: 16.4µM*

How did CSCCC(NC(=O)c1ccc([N+](=O)[O-])cc1Cl)C(=O)OCC(=O)NC1CCCC(C)C1C (stereo not given) do in these assays?
HT1080 IDH1KD tx: 1.2%; KB-3-1 cytotox: inactive; SW480 rereplic: -4.3%; HT1080-NT tox: -3.4%; KB-V1 MDR tox: inactive; MCF10A rerep: -3.4%

How did CCN1CCN(c2cc(C)c3cc(NC(=S)NCCCN4CCc5ccccc5C4)ccc3n2)CC1 do in these assays?
HT1080 IDH1KD tx: 20.6µM*; KB-3-1 cytotox: inactive; SW480 rereplic: 25.0%; HT1080-NT tox: 20.6µM*; KB-V1 MDR tox: inactive; MCF10A rerep: -4.8%

What do the screens show for `CSc1ccc(NC(=O)C2(C)CCN2C(=O)Cc2ccc(C(C)(C)C)cc2)cc1` (stereo not given)?
HT1080 IDH1KD tx: inconclusive; KB-3-1 cytotox: inconclusive; HT1080-NT tox: inconclusive; KB-V1 MDR tox: 16.4µM*

Results for Cc1ccc(NC(=S)NCCN2CCOCC2)cc1F ?
HT1080 IDH1KD tx: 6.2%; KB-3-1 cytotox: inactive; SW480 rereplic: -1.7%; HT1080-NT tox: 5.9%; KB-V1 MDR tox: inactive; MCF10A rerep: 1.4%
